Laboratory results: PubChem BioAssay AID1851 (National Center for Advancing Translational Sciences (NCATS), 2009)
Several values for one entry are separate records, joined by “and”; a condition that tells them apart may be missing. Equal values may be shown once. Screen size: about 16,000 compounds; about 5,800 (36%) were called active. About 23% were inconclusive and are not listed. The list shows a part of the results. Values without a mark were called inactive. Calls come from the whole dose curve; as a rule, active = well fitted curve in the direction sought with a large enough effect; inconclusive = small, poorly fitted or top-dose-only effect, or effect the other way; inactive = no such curve, though single readings can be large or run the other way.

The compounds below were run against Cytochrome P450 2C19 (Homo sapiens) (UniProt P33261) (assay: Cytochrome panel assay with activity outcomes). Conditions: recombinant CYP, pro-luciferin dealkylation, luminescence, p450-cyp2c19; series mostly up to 57.1 µM; activity, negative = inhibition: at the top concentration.
% is set by controls: 0 for no effect and ±100 for the full control effect.

Sequence of Cytochrome P450 2C19 (Homo sapiens) (P33261 whole entry, looked up): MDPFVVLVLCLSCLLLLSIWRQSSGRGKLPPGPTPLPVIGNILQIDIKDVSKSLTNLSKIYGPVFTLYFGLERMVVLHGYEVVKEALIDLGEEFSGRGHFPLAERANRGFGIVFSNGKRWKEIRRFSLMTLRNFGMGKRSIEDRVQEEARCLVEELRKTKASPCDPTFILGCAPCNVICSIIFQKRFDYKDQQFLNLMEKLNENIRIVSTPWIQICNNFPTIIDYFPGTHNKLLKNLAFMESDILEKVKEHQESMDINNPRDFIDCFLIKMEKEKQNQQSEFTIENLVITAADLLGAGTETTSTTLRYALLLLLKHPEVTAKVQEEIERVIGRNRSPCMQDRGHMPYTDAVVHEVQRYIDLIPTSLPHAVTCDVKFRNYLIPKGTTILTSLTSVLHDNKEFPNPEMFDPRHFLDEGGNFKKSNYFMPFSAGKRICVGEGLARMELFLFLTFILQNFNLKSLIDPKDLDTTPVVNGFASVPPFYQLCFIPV

SMILES | AC50 | activity, negative = inhibition
CC(=O)OCc1c(C(F)(F)F)nn(C)c1Sc1ccccc1 | 0.891 µM (active) | –
COC(=O)C1CSC(C(=O)OC)N1C(=O)Nc1ccccc1 (stereo unspecified) | 10 µM (active) | –
Cc1ccc(-n2cc(C(=O)c3ccc4ccccc4c3O)cn2)cc1 | – | -25%
CS(=O)(=O)Nc1cccc(-c2nc(Nc3ccncc3)c3ccccc3n2)c1 | 5.01 µM (active) | –
CCOC(=O)C(C)(C)[C@H](O)C(C)C | – | 3.67% [at 11.4 µM]
COc1cc2c(cc1OC)[C@H](c1ccccc1)CN(C)CC2 | inactive | –
Cn1ncc(C#N)c1NC(=O)C1CC(c2ccc(Cl)cc2)=NO1 (stereo unspecified) | 0.316 µM (active) | –
O=c1c2ccc(Cl)cc2nc(-c2cccc(C(F)(F)F)c2)n1O | 14.1 µM (active) | –
FC(F)(F)c1cc(CN2CCC3(CCNCC3)CC2)cc(C(F)(F)F)c1 | – | 0.261%
CCC1(C)CC(CCNS(=O)(=O)c2ccc(C)cc2)(c2ccc(C)cc2)CCO1 (stereo unspecified) | 3.98 µM (active) | –
CC(=O)N(/N=C1\Sc2ccccc2C1=O)c1ccccc1 | 3.16 µM (active) | –
COC(=O)[C@H](C)NC(=O)C/C=C\[C@@H](C)[C@H]1C=C[C@H](O)[C@@H](CO)O1 | – | -2.78% [at 11.4 µM]
C=CCc1cc(C=O)cc(OC)c1OCc1ccc(Cl)cc1 | 0.794 µM (active) | –
COCCNc1cc(-c2c(C)noc2C)ncn1 | – | -0.798%
NCCS | – | -17%
COc1cccc(Cn2c(=O)c(CCc3ccccc3)nc3cnc(OC)nc32)c1 | 15.8 µM (active) | –
CCCC(=O)Nc1ccc(C(=O)NNC(=S)NC(=O)c2cccs2)cc1 | – | -22.5%
CCN(CC)CCN1C(=O)C(=O)/C(=C(/O)c2ccc(OC)cc2)C1c1cccs1 (stereo unspecified) | 14.1 µM (active) | –
N#Cc1c(N2CCN(C(=O)c3ccccc3Cl)CC2)nc(-c2ccccc2)c2c1CCCC2 | 3.98 µM (active) | –
CNC(=O)[C@H](C)[C@@H]1C[C@@]1(C)[C@@H](NC(=O)OCc1ccccc1)c1ccccc1 | 0.631 µM (active) | –
O=C(CCN1C(=O)c2ccccc2C1=O)Oc1ccc2ccccc2c1 | – | -7.77%
C=CCNc1sc(C(=O)c2ccc(C)cc2)c(N)c1C#N | 7.08 µM (active) | –
COc1ccc(C(=O)N2CCC3(CC2)CN(C(=O)Nc2cccc(C#N)c2)C3)cc1 | – | 19.4%

SMILES | AC50 | activity, negative = inhibition
CN=C1S/C(=C\c2ccc(Sc3ccc(Cl)cc3)o2)C(=O)N1C | – | -21.7%
O=C(O)c1cccc2cccc(-c3cccc4cccc(C(=O)O)c34)c12 | – | -9.27% [at 11.4 µM]
O=C(/C=C/c1ccco1)Nc1ccc(Oc2ccccc2)cc1 | 5.01 µM (active) | –
CCOC(=O)c1ccc(NC(=O)CC2NCCNC2=O)cc1 (stereo unspecified) | – | 19.3%
Nc1cc(Cl)ccc1Oc1ccccc1 | 3.98 µM (active) | –
C/C(C[n+]1ccccc1)=N\N=C(N)N | – | 40.3% [at 11.4 µM]
CO[C@H]1COC(=O)C/C=C\[C@H](C)[C@@H](NS(=O)(=O)c2ccc(C)cc2)COC(=O)C/C=C\[C@@H]1C | – | 1.28% [at 11.4 µM] and 16.7% [at 11.4 µM]
CCCCSc1ccc2nc(-c3ccc(C#N)cc3)cn2c1 | 4.47 µM (active) | –
O=S(=O)(c1ccccc1)N1CCC2(CCN(c3ncccn3)CC2)CC1 | – | 32.2%
CC[C@H]1CC[C@H]2[C@@H]3CC=C4C[C@H](OC(C)=O)[C@@H](N)C[C@@]4(C)[C@H]3CC[C@@]12C | – | 22.6% [at 11.4 µM]
O[C@H](CCCN1CCN(c2ncc(F)cn2)CC1)c1ccc(F)cc1 | – | -16.9%
O=C(N/N=C1/C[C@@H](O)[C@@H](O)[C@@H]2[C@H]3C(=O)N(c4ccc(F)cc4F)C(=O)[C@@H]3CC[C@H]12)OCc1ccccc1 | – | -27.3% [at 11.4 µM]
COc1ccc(S(=O)(=O)N(CCc2ccccc2)CC(=O)N2CCOCC2)cc1 | 10 µM (active) | –
CC(=O)Nc1cccc(NC(=O)C2CCCN2C(=O)Nc2ccccc2C)c1 (stereo unspecified) | – | -15.2%
O=C(NCc1ccccc1)c1cccc(COc2cccc(Cl)c2)c1 | 7.08 µM (active) | –
CN(C)C=Nc1ccc2nn(-c3ccccc3)nc2c1 | 17.8 µM (active) | –
COc1ccc(S(=O)(=O)Nc2ccc(S(=O)(=O)N3CCCCC3)cc2)cc1C | 2.82 µM (active) | –
O=C(c1csnn1)N1CCC2(CCCN(c3ccc(-c4ccccc4)cc3)C2)CC1 | – | -15.8%
Cc1ccc(NC(=O)Nc2ncccc2C)cc1 | 15.8 µM (active) | –
NS(=O)(=O)c1ccc(NCc2cnc3ccccc3n2)cc1 | – | 20.6% [at 11.4 µM]
CS(=O)(=O)N1CCC2(CCCN(c3ncccn3)C2)CC1 | – | -32%
Cc1ccc(CN(C(=O)c2cc3ccccc3oc2=O)C2CCS(=O)(=O)C2)cc1 (stereo unspecified) | 14.1 µM (active) | –
Cc1cc(Br)ccc1NC(=O)CCSc1ccccc1 | 1.26 µM (active) | –

SMILES | AC50 | activity, negative = inhibition
CNc1c2c(nn1C)CCCC2 | – | -23.5%
COc1ccc(Oc2ncc3nc(-c4cc(F)cc(F)c4)c(=O)n(C)c3n2)cc1 | – | 0.472%
CCNc1ncc2nc(-c3ccc(F)cc3)c(=O)n(C)c2n1 | – | 12.1%
Cc1nc2cnc(N(C)C)nc2n(Cc2cccs2)c1=O | – | -27%
Cn1cccc1C(=O)N1CCC2(CCN(Cc3nccs3)CC2)CC1 | – | -0.0178%
CCOC(=O)c1c(C)[nH]c(C)c1C(=O)COC(=O)c1ccc(S(=O)(=O)N(CC)CC)cc1 | 1.12 µM (active) | –
CCOc1cc(NC(=O)c2cccs2)c(OCC)cc1NC(=O)c1ccco1 | – | -24.3%
COc1ccccc1CN1CCCC2(CCNCC2)C1 | – | -24.4%
COc1ccc2[nH]cc(CCNc3nc(-c4cccnc4)nc4ccccc34)c2c1 | 0.501 µM (active) | –
COc1ccc2ccccc2c1/C=C\C(=O)c1ccccc1 | 0.316 µM (active) | –
N[C@@H](Cc1cnc[nH]1)C(=O)O | – | 36.4%
CCCOc1ccc(/C=C/C(=O)Nc2ccc([N+](=O)[O-])cc2C)cc1OC | 3.98 µM (active) | –
CCCn1c2c(c(O)c(C(=O)NCc3ccccc3)c1=O)CCCC2 | 17.8 µM (active) | –
Cc1nn(Cc2ccc(Cl)cc2)c(C)c1NC(=O)Cn1nc([N+](=O)[O-])c(Cl)c1C | – | 25.1%
COc1cc(OC)nc(NC(C)=O)n1 | – | 14.4%
Clc1ccccc1-c1ccc2ncnc(NCCN3CCOCC3)c2c1 | – | -26.1%
Cc1ccc(C(c2ccc(C)o2)c2cccc([N+](=O)[O-])c2O)o1 | 3.55 µM (active) | –
CCn1c(SCC(=O)N/N=C/C=C\c2ccccc2[N+](=O)[O-])nnc1-c1ccccc1 | 14.1 µM (active) | –
C=CCOc1cccc(/C=N/NC(=O)C(=O)NCc2ccco2)c1 | – | 18.1%
CC(C)(C)C(=O)OCc1cn(-c2ccc(Cl)cc2)nn1 | 8.91 µM (active) | –
NCCSCCC(=O)O | – | 13.2% [at 11.4 µM]
COCCn1c(=O)c(-c2cccc(C#N)c2)nc2cnc(N3CCNCC3)nc21 | – | -35.5%
O=c1[nH]c2[nH]c(=S)[nH]c(=S)c2[nH]1 | 0.631 µM (active) | –

SMILES | AC50 | activity, negative = inhibition
O=c1c(-c2cccs2)nc2cncnc2n1Cc1ccc(F)cc1 | 7.94 µM (active) | –
C[C@@H](/C=C\c1cccc(Oc2ccc(F)cc2)c1)N(O)C(N)=O | 3.98 µM (active) | –
O=C(CSC1=NCCN1)Nc1ccccc1 | – | -1.95% [at 11.4 µM]
O=[N+]([O-])c1ccc(/C=N/N/C(=N/c2ccccn2)c2ccccn2)cc1 | 28.2 µM (active) | –
CN(C)c1ncc2nc(-c3ccc(F)cc3)c(=O)n(Cc3ccc(F)cc3)c2n1 | inactive | –
COc1ccc(C(=O)N2CCC[C@@]3(CCN(CC(C)C)C3)C2)cc1 | – | 6.79%
Cc1ccc(C(=O)c2cn[nH]c2-c2cc(Cl)ccc2O)cc1 | 0.708 µM (active) | –
COC(=O)C/C=C\[C@@H](C)[C@@H](/C=N\O[C@@H]1O[C@H](COC(C)=O)[C@H](OC(C)=O)[C@H](OC(C)=O)[C@H]1OC(C)=O)OC | – | -12.5% [at 11.4 µM]
CC(C)CN1CCC2(CC1)CCN(C(=O)c1csnn1)CC2 | – | -18%
C=CC(=O)NC(C)(C)Cc1ccccc1 | 14.1 µM (active) | –
CN1CCN(c2ncncc2-c2cccnc2)CC1 | – | 25.5%
CN(N=O)c1ccc(/C=C\c2ccnc3ccccc23)cc1 | – | 14.4% [at 11.4 µM]
CC(CO)(CO)Nc1ncnc2ccccc12 | – | 1.8% [at 11.4 µM]
CCOC(=O)c1[nH]c(C)c(C(=O)OCC(=O)N2c3ccccc3CC2C)c1C (stereo unspecified) | 11.2 µM (active) | –
COC(=O)[C@H]1C[C@@H]1[C@H](NC(=O)c1cc(C)on1)c1ccccc1 | 20 µM (active) | –
FC(F)(F)c1ccccc1-c1nccc(NCc2ccccc2)n1 | 6.31 µM (active) | –
COc1ccc(-c2csc3c2[N+]2=CCC=C2C3=O)cc1 | 3.98 µM (active) | –
CN(C)Cc1ccccc1-c1ccc2ncnc(NC3CCNCC3)c2c1 | – | 0.549%
O=C(CCc1nc(-c2ccccc2)no1)NCCc1ccccc1 | 5.01 µM (active) | –
C=CCNC(=O)C1CCN(S(=O)(=O)CC)CC1 | – | -20.8%
CC(C)OC(=O)c1cc2c(ccn2C)n1CC(=O)N1CCC(Cc2ccccc2)CC1 | 14.1 µM (active) | –
O=C(NCCNc1ccc([N+](=O)[O-])cc1)c1ccccc1Br | 7.94 µM (active) | –
